PrPC surface inh = cell surface PrPC inhibition, primary TR-FRET screen. P04156. TR-FRET read-out. inhibition, % at 13.8 µM. 370,000 tested, 0.43% active; in the data active means inhibition above about 24%; further: 0% = median of the test wells and 100% = reference compound wells
FBA Mtb inh = Mtb fructose-bisphosphate aldolase inhibition. inhibition, % at 1 µM. AID 588726. purified M. tuberculosis FBA, fluorescence read-out. 360,000 tested, 2.3% active; in the data active means inhibition above about 27%;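 further: 0% = vehicle and 100% = reference inhibitor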
TcdB inh = TcdB glycohydrolase inhibition. P18177. TcdB glycohydrolase enzymatic assay, plate reader. 350,000 tested, 0.24% active. AID 652162. inhibition, % at 9.99 µM; in the data active means inhibition above about 10%
Y pestis TopoI = Y. pestis Topo-I inhibition via cleavage products; 360,000 tested, 0.064% active; activity, % at 10 µM; Y. pestis Topo-I cleavage product accumulation, plate reader; in the data active means activity above about 50%, passing the limit was not always enough
GDH-TPI inh = inhibits GDH-TPI coupling enzymes, artifact for Mtb FBA screen. GDH-TPI coupled enzyme counterscreen, NADH absorbance. AID 588335. inhibition, % at 4.8 µM. 360,000 tested, 1.2% active; in the data active means inhibition above about 30%;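 further: 0% = DMSO wells and 100% = wells lacking the enzyme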
* marks the source's active call; other numbers are inactive results; / = no result shown; + = active, no number. Hits are enriched below; roughly 3.2% of the tested compounds scored in any of these assays.

SMILES	PrPC surface inh	FBA Mtb inh	TcdB inh	Y pestis TopoI	GDH-TPI inh
Cn1cccc1/C=N/NC(=O)c1cc(-c2cccs2)nc2ccccc12	5	19	1	-1	31*
C=C1CC(c2ccc(-c3ccccc3)cc2)OC1=O (stereo unspecified)	/	/	-1	/	/
CCOC(=O)c1ccc(N=NN(C)C)cc1	0	0	0	-9	36*
NC(=O)c1sc2nc(-c3ccccc3)ccc2c1N	-17	0	3	3	-2
CO[C@H]1CN(C)C(=O)c2cc(NC(=O)NC3CCCCC3)ccc2OC[C@@H](C)N(C(C)=O)C[C@H]1C	/	/	1	/	/
CNC(=S)N/N=C/c1c(C(=O)OC)cnn1-c1ccc(F)cc1F	-2	-2	12*	-2	46*
c1cc(-c2ccc(CN3CCOCC3)cc2)n2ccnc2c1	3	+	0	3	8
O=C(Cc1ccccc1)N/N=C/c1ccc2cccc(O)c2n1	-22	2	1	-4	12
C[C@@H]1CN([C@@H](C)CO)C(=O)c2cc(C3=CCCCC3)cnc2O[C@H]1CN(C)C(=O)c1ccncc1	/	/	1	/	/
C[C@@H]1CN([C@H](C)CO)C(=O)c2cc(NS(=O)(=O)c3ccccc3)ccc2O[C@@H](C)CCCCO[C@@H]1CN(C)Cc1ccncc1	/	/	-2	/	/
Oc1ccc(CCc2ccccn2)cc1	2	-1	14*	7	6
O=C1C(Cl)=C(N2CCOCC2)C(=O)N1c1ccccc1Cl	/	-1	1	-1	36*
COc1ccc2c(c1)[nH]c1c(=O)n(CC3CCCO3)cnc12 (stereo unspecified)	-4	-1	/	8	15
O=C(CCCN1C(=O)c2cccnc2C1=O)Nc1ccc(F)cc1Cl	10	+	1	5	12
CN(C)c1ccc(/C=N/NC(=O)CCC(=O)NCc2ccccc2)cc1	8	23	/	-3	32*
C[C@@H]1CCCCO[C@H](CN(C)S(=O)(=O)c2cn(C)cn2)[C@@H](C)CN([C@@H](C)CO)C(=O)c2cc(NC(=O)Nc3ccc(F)cc3)ccc2O1	/	/	1	/	/
Cc1ccc(C2Nc3ccc4ccccc4c3C3=C2C(=O)CC(C)(C)C3)o1 (stereo unspecified)	/	15	1	-6	11
CCCN1C[C@@H](C)[C@H](OC)CN(C)C(=O)c2cc(NC(=O)c3ccccc3F)ccc2OC[C@H]1C	/	/	-3	/	/
C[C@@H]1CCCCO[C@H](CN(C)Cc2ccc(C(=O)O)cc2)[C@H](C)CN([C@H](C)CO)C(=O)c2cc(NC(=O)NC3CCCCC3)ccc2O1	/	/	0	/	/
COc1ccccc1NC(=O)N[C@H]1CC[C@@H](CCNS(=O)(=O)c2ccc(Cl)cc2)O[C@H]1CO	/	/	-1	/	/
COCCCNC(=S)N/N=C/c1ccc(OC)cc1	-4	0	1	-4	10
Cc1ccc(C2=NN(C(=S)Nc3ccccc3)C(c3ccco3)C2)cc1 (stereo unspecified)	-2	0	/	1	28
Cc1cc(NC(=O)c2sc(Nc3cccc(C(F)(F)F)c3)nc2N)no1	-4	-1	/	-8	33*
Cc1cc(=O)oc2cc(O)c(N=Nc3ccccc3)cc12	-8	3	0	0	16
O=C(c1ccc(=O)oc1)N1CCN(C(c2ccccc2)c2ccccc2)CC1	-1	9	/	-8	39*
SMILES	PrPC surface inh	FBA Mtb inh	TcdB inh	Y pestis TopoI	GDH-TPI inh
Cc1cc(C(=O)N/N=C/c2ccccc2Br)no1	-2	0	/	3	10
CCCNC(=O)[C@H]1[C@H](CO)[C@H]2Cn3c(ccc(C4=CCCCC4)c3=O)[C@H]2N1C(=O)c1cnccn1	/	/	0	/	/
Cc1cc(=O)oc2c3c(cc(OCC(=O)Nc4ccc(CCO)cc4)c12)OC(C)(C)CC3	0	157*	0	14	22
Cc1ccc(NC(=O)/C(C#N)=N/Nc2ccc(C(=O)O)cc2)c(C)c1	-5	-11	1	-8	58*
C[C@H]1CN([C@@H](C)CO)C(=O)c2cc(C#CC(C)(C)O)cnc2O[C@@H]1CN(C)Cc1cncnc1	/	/	1	/	/
CC(=O)Nc1ccc(N/C=C/C(=O)C(C)(C)C)cc1	-8	2	/	-3	42*
COc1ccc2cc(S(=O)(=O)N3CCCC(C)C3)ccc2c1 (stereo unspecified)	10	0	-4	20	11
C[C@@H]1CN([C@@H](C)CO)C(=O)c2cccc(NC(=O)c3cnccn3)c2O[C@H]1CN(C)C(=O)Nc1cccc2ccccc12	/	/	1	/	/
COc1cc2c(c(OC)c1OC)C(=O)C(=Cc1ccccc1)O2	-4	-1	1	18	36*
Cc1c(C)c2ccc(OCc3ccc(C(=O)O)o3)c(C)c2oc1=O	10	131*	/	10	26
O=C(COC(=O)c1cccc(S(=O)(=O)N2CCc3ccccc32)c1)Nc1ncc(Cl)cc1Cl	-1	-1	0	3	1
C/C(=N\NC(=O)c1ccc(F)cc1)c1ccc(N2CCOCC2)cc1	8	2	0	1	18
COc1ccc(CCn2c(=N)c(C(=O)NC3CCCC3)cc3c(=O)n4ccccc4nc32)cc1	-30	-5	1	10	-2
Cc1ccc(-c2nc3ccccc3[nH]2)cn1	-2	5	4	5	6
Cc1noc(/C=C/N(C)C)c1S(=O)(=O)N1CCC(C(=O)NC(C)(C)C)CC1	-8	-3	1	8	41*
CC(=O)Nc1ccccc1	6	-1	2	5	-6
Cc1cc(C(=O)N/N=C/c2ccc[nH]2)n[nH]1	2	-4	0	-3	39*
CCOC(=O)c1nnn2c1nc(N1CCOCC1)c1ccccc12	9	2	-2	4	13
Cn1c(C(=O)NCCC2=CCCCC2)cc2c(=O)n3ccccc3nc21	5	114*	/	5	4
O=C(O)CCC(=O)N1CCN(c2ccc(C(=O)c3ccc(F)cc3)cc2)CC1	-12	-1	/	4	38*
COc1cccc(C2=N/C(=C\N(C)C)C(=O)O2)c1	-18	0	/	3	37*
O=C1CN(Cc2ccccc2)C[C@@H]2[C@@H](c3ccc(-c4ccccc4F)cc3)[C@@H](CO)N12	/	/	0	/	/
S=C(c1ccc(-c2ccc(Br)cc2)o1)N1CCOCC1	0	-3	0	6	18
O=C(C[C@@H]1C[C@H]2c3cc(NS(=O)(=O)c4ccc(F)cc4)ccc3O[C@H]2[C@H](CO)O1)NCc1ccccc1F	/	/	2	/	/
CC(=O)Nc1ccc(Nc2nc3ccccc3nc2NS(=O)(=O)c2ccccc2)cc1	-9	4	0	-5	10
CCC(C)n1c(=N)c(C#N)cc2c(=O)n3ccccc3nc21 (stereo unspecified)	-8	16	/	-4	-2
CCOC(=O)C1CCN(c2ncnc3c2[nH]c2cccc(OC)c23)CC1	2	125*	/	-16	27
Cc1cccc2nc(-c3ccco3)c(Nc3ccccc3)n12	1	121*	0	-4	13
O=[N+]([O-])c1cccc(NN=Nc2ccccc2)c1	-10	-1	1	-1	16
